From PubChem BioAssay AID1159506 (National Center for Advancing Translational Sciences (NCATS), 2015)
In all, about 59,000 sequences were measured (the read-out: median about -0.00055, lowest 2% from about -2 on). The sample as a whole holds a higher share of the lowest values than the screen did.

Experiment: Identification of proteins required for the processing of the EWS-FLI1 nascent transcript;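 also: robust z of luciferase light less the median z of siRNAs with the same seed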
Details: TC32 Ewing sarcoma NR0B1-luc vs CMV-luc (EWS-FLI1 target promoter against control promoter), 48 h; screened at 20 nM (by protocol)
Summary of the method: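 TC32 Ewing sarcoma cells carrying NR0B1-promoter or CMV-promoter luciferase reporters were reverse-transfected with single siRNAs at 20 nM, three per gene genome-wide. Luminescence was read after 48 h and normalized to non-targeting controls.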
UAAUUCACUAACUUCAAGC against SLC37A3 showed a seed-corrected z-score of 0.139. UGGGUGUCCAUUCUCGAGC against PPP1R18 showed a seed-corrected z-score of 1.72. UUUUGGGUGUGGACCUUGC against NPFF gave a seed-corrected z-score of 0.585. For ACAGUGGAAACCUCACUUC against FOXP3, the seed-corrected z-score was 0.0552. For AUUCUUAUCCAUCCGAUCC against CTTN, the seed-corrected z-score was -0.272. For UCAUUUUACCUCUUCCAUC against GADL1, the seed-corrected z-score was 0.676. For UCUGCUUCACCAGUUACUC against HNRNPH1, the seed-corrected z-score was -2.08. Work on UGAUAAACCACAGCAACUC against TYMS yielded a seed-corrected z-score of 1.01. Work on UUUGAUACCUCCUUUACCC against HELB yielded a seed-corrected z-score of 0.388. In the case of UCUCUGCUAACGAUAACUC against PIWIL1, the seed-corrected z-score is reported as -0.0232. Work on UAACCUGCUCAAAAGAAUG against ACSL6 yielded a seed-corrected z-score of 0.714. Sequence UAAAGUACAGCUCGGUUUG against OOSP2 has a seed-corrected z-score of 0.436. UUUGUUGAAGGUUUCACUG against ZMYND15 gave a seed-corrected z-score of 1.4. Sequence UCGAUAGUCAUCAAAGAUC against VWC2L has a seed-corrected z-score of -2.99. Work on UACUGGUAAAAGGUGUUCC against C6orf58 yielded a seed-corrected z-score of 0.5. For UUCCUUCCUACUCAGGGUC against S100A5, the seed-corrected z-score was -2.25. With UUCCUCUUCACCACGGUGU against CNNM3 the seed-corrected z-score was -0.123. With UAUGACAUCGGAGACCUUC against MEN1 the seed-corrected z-score was 0.259. UGUGCGACUGGAGAAUGCG against KRT81 showed a seed-corrected z-score of -0.00183. For AAACCGUCCUUCCUCAUGC against IL16, the seed-corrected z-score was 0.0574. For UGUAUUAUCGUGUCCGAGC against CTNNBL1, the seed-corrected z-score was -0.748. Work on UCAGUGCACGCAACUGUGU against TNXB yielded a seed-corrected z-score of 0.0625. For UUCUUUCGCAUUGCAAUGC against CMC2, the seed-corrected z-score was 0.187. UCAGGUACGACUUUCGAUA against C1orf109 gave a seed-corrected z-score of -1.21. Work on UAAAGGGAAAUUUCCACCA against CDH16 yielded a seed-corrected z-score of 0.815. For UACGCUCCAACCAUCAUAG against KIAA0368, the seed-corrected z-score was -0.0559. Work on UAUAAAUCAACGGAUUCAG against OR5I1 yielded a seed-corrected z-score of 0.416. For AAUGGAUUCAGUUACUUGC against TACSTD2, the seed-corrected z-score was -0.0397. UCUUAUGUAAUUGUUCCUC against KANSL1 showed a seed-corrected z-score of 0.324. UCCAGUUCUCCGGUGAUCU against SYNE3 showed a seed-corrected z-score of 0.481. Sequence UUAUCUGUGAGAGCAAUUA against LOC728752 has a seed-corrected z-score of -1.23. UUCUUUGAUAGACUUCACC against FTMT gave a seed-corrected z-score of 0.658. Work on AAACUCAAAAUCCCGUUGC against ZC3H10 yielded a seed-corrected z-score of 0.108. UUCUUUAUCUCGAUGAUGC against FAM117B gave a seed-corrected z-score of -3.46. In the case of UCUGGUUCCAGGUUGCUUA against SFXN3, the seed-corrected z-score is reported as -2.37. With AUAGGUACUGCACUGCAGG against GPS2 the seed-corrected z-score was -0.377. For AAGCUUGCCAAUACCCUGG against RPLP2, the seed-corrected z-score was -2.77. For AACCGAACAAAUGAAUAUC against TIA1, the seed-corrected z-score was -1.17. Sequence UAAACUGAAACGGAAAUGC against PTCHD3P1 has a seed-corrected z-score of -0.411. Sequence UAAUAUCCGGUAAGAAUCC against DDB2 has a seed-corrected z-score of -0.365. UCAGGUGCAAUCUGACUCU against PPP1R1C gave a seed-corrected z-score of -2.4. In the case of UUUCGGAUGAGCACGCAGC against APRT, the seed-corrected z-score is reported as -0.0241. Work on UGCCGUUUCAUCUUGUACC against NKX2-4 yielded a seed-corrected z-score of -2.69. With ACAGUUAUUCUGUCCAUCG against LDLRAD3 the seed-corrected z-score was -6.33. With UGAGGUUAGAGCACUGCAC against CCDC87 the seed-corrected z-score was -0.47. UUUGGGUCCUCGAUCACCC against COL8A1 showed a seed-corrected z-score of -1.06. Sequence UCUUUGCUAGGUAAAAAGC against PRUNE has a seed-corrected z-score of 1.32. AACCGAAGGAGAUUCCUGG against C8orf49 gave a seed-corrected z-score of 0.161. For UGAUGAUACACUGCAAGUC against IGSF3, the seed-corrected z-score was -2.96. UUCAUAUAUGAGUCAAUGG against HMG20A gave a seed-corrected z-score of 0.779. Sequence UUUCCAACAUGAUCCACUG against TM2D2 has a seed-corrected z-score of 0.00525. ACAGUACAUAGUAGGGUGG against PRR34 showed a seed-corrected z-score of -2.82. For UGCAGUACUGAAGAUAACG against EOGT, the seed-corrected z-score was -1.09. With AAAUGUGCUCAAACUGUCU against ARL14 the seed-corrected z-score was -0.125. Work on UUUACGACGCAUCUCAGCC against ARCN1 yielded a seed-corrected z-score of -2.64. UCCAGGUCAAGGGUAACGG against KIF7 gave a seed-corrected z-score of -0.853. Sequence CAGGUAGAACGUGUCGUCC against ENDOG has a seed-corrected z-score of 0.88. Work on UAACUUUGUCUUUGGAUUC against SETD9 yielded a seed-corrected z-score of 1.15. Work on AAGUGGAACACUCAAGUCC against ZNF471 yielded a seed-corrected z-score of -1.03. In the case of UGUCCAUCCGUCAUGAUGC against ANKRD60, the seed-corrected z-score is reported as 0.777. Sequence UCCAAGUUCACGAAGAUUU against MMD has a seed-corrected z-score of 0.344. With AUCGCUUUGAGGUUAGAGG against SYT3 the seed-corrected z-score was -0.878. Work on AAAGCAGUUGGAACCGUUG against KRTAP24-1 yielded a seed-corrected z-score of 0.448. UACAGACAUAUGUACAUCC against CCDC12 gave a seed-corrected z-score of -2.89. UUUCUUACCAUAGUUGUCC against TCF7L1 gave a seed-corrected z-score of 0.0239. Sequence UCCCGGUCUGCAUUCUUCC against PHKA1P1 has a seed-corrected z-score of -0.749. Sequence CAGAUUCUGACGCUUUGUG against LIMD1-AS1 has a seed-corrected z-score of -1.25. Work on AAGCCGAAAAUUGAUCUGC against GLDC yielded a seed-corrected z-score of 0.214. UAAUUAAUAUCGUCCAGAG against C6orf120 gave a seed-corrected z-score of -0.208. For UAACUGUUUAGCGAUGUCC against TBC1D1, the seed-corrected z-score was -2.09. UGCUGAACUAGGGAAGUGC against MAGIX gave a seed-corrected z-score of -0.0881. In the case of UUUGUUGGUAGCGAUGCAC against MYPN, the seed-corrected z-score is reported as -2.09. For UUUGCUACAGAAUUGCUUG against ANAPC16, the seed-corrected z-score was -1.17. AAAAGCUCACGGAGAAUCC against LINC01433 gave a seed-corrected z-score of 1.28. UUCUCGAUUAAGAAGUUUC against C18orf21 showed a seed-corrected z-score of 0.33. Sequence AAAGUCACGUUUUCCGCGC against RGS14 has a seed-corrected z-score of 0.981. Sequence UCGGUAUUCGAUGUGGUCC against CD177 has a seed-corrected z-score of 1.39. Work on UUUCGUAUUCUGAGGACCG against DLGAP5 yielded a seed-corrected z-score of 0.243. For AAGGCAUCCAAGAAGCUCC against KCNK6, the seed-corrected z-score was 0.0975. UAAAGAGUGGUGUUGGUGG against RSPH3 showed a seed-corrected z-score of -0.756. With AAGCCUAUGAUGAUCACUG against C3orf52 the seed-corrected z-score was -0.911. With UUCAGCAUUACUCUCUGCG against RPL17P39 the seed-corrected z-score was -2.51. Sequence UAAGUUUUGAGGAUAGGUG against ZNF117 has a seed-corrected z-score of 0.415. Work on UAAGUCCCAAUUCACUCUC against FAM134B yielded a seed-corrected z-score of 2.19. In the case of UUUACCACAGGUUUCUUCC against HIRIP3, the seed-corrected z-score is reported as -0.591. For UGAUGCACCAUCACAGUCU against SUSD6, the seed-corrected z-score was 0.212. Sequence AUAUCAAUGAUUGAGAGGU against OR4F15 has a seed-corrected z-score of 0.359. Sequence UUCAAGUUUGUUCUCAGAC against GOLGA6L7P has a seed-corrected z-score of -0.298. For UUUGAUUGAGGCAUAUGCG against REEP6, the seed-corrected z-score was 1.08. Work on UCAUAGUCCAGGGUAAGGC against LRP4 yielded a seed-corrected z-score of -1.11. UAUUGAUGCUGCAUGACCC against ITGAM gave a seed-corrected z-score of 0.677. UUUGUUCCAAGGCAUUCAC against CCDC129 showed a seed-corrected z-score of 1.07. Work on AAGCGGGAUGAAGAAAUCC against GSX2 yielded a seed-corrected z-score of 3.22. Work on AAACUUGUCAUCAGCACGC against MUC13 yielded a seed-corrected z-score of 0.662. UUUUGUUCGUCUCCGUUCC against AK4 showed a seed-corrected z-score of 0.42. With UGGCGCUUGAUUGGAACUC against UNC5B-AS1 the seed-corrected z-score was -0.56. Sequence AAAAGGACUAUGUACAGCC against SNRPB has a seed-corrected z-score of -3.37. Work on UGUAGACAAAGUACUGGGC against CNTN2 yielded a seed-corrected z-score of -0.261. UUCUCAAACACCUUCUUCC against QTRT1 showed a seed-corrected z-score of -0.0367. In the case of UACUGUCCCAAUGGUCAGC against EZH2, the seed-corrected z-score is reported as -2.1. UCCAGUGCAAUGACUCUUG against ZNF114 gave a seed-corrected z-score of -2.45. For AAAACGAUCAAAAUCUGUC against RPL14P1, the seed-corrected z-score was -3.16. Sequence AAUUCACAUGUUGUAAUCC against STRADBP1 has a seed-corrected z-score of -0.053. In the case of UUUCCUAUUCACAAGAGCG against FHIT, the seed-corrected z-score is reported as 1.2. In the case of AAUCGCAUUGUUCAUGUCC against OR6K3, the seed-corrected z-score is reported as -1.67. Work on UCCUUGCAAAUCUCCGACC against LTBP3 yielded a seed-corrected z-score of -1.01. In the case of AAACCGAUAAGAACUGAGA against TMEM41A, the seed-corrected z-score is reported as 0.54. Work on AAACCUAUUAACUUCAAGC against CHKA yielded a seed-corrected z-score of -0.134. AAAGUUGAGGGUAGCACUC against AP5B1 gave a seed-corrected z-score of 0.334. For AUGGGUCUCAUGCUCCUCU against TMEM74B, the seed-corrected z-score was -2.13. UUAAUGAAUCUACAGUCCG against OTOR showed a seed-corrected z-score of 0.51. With AGUAUAUCACACUUGAUCC against COL4A4 the seed-corrected z-score was -0.00727. In the case of UAAAUUUGCAUGAAGGUGU against TMEM179, the seed-corrected z-score is reported as 0.108. In the case of UCUAGGAGCAGCGCAACUG against ANKRD29, the seed-corrected z-score is reported as -0.882. With AAGGUAAACGAUUAAAUUG against LAMTOR3 the seed-corrected z-score was 0.248. For UACAGUAGCACUGCCCUGU against LAMA5, the seed-corrected z-score was -2.69. With ACAUUGGUACCUGUCAUCC against GLYCTK the seed-corrected z-score was 0.203. For AAAAUAUAGAUAUCUAUGC against GADD45B, the seed-corrected z-score was 1.35. AGCAGCAUCAUUCUCAUGU against LOXL4 gave a seed-corrected z-score of 0.376. Work on UCAGUUUCCUCGCCGACUC against SH3BP5L yielded a seed-corrected z-score of -2.66. UACUGAGGACCUUUCGUUC against SPATA21 gave a seed-corrected z-score of -0.926. In the case of UGCUUAACCACAGAAGCUG against ADSL, the seed-corrected z-score is reported as -0.731. Sequence UACAGUACAAGUAUGAGCU against CYB561D2 has a seed-corrected z-score of -1.33. In the case of UCUCCUUUUAGCAUGAUCC against SNRPE, the seed-corrected z-score is reported as -2.15. UUGAGUCCAAUGUCCACUC against TBC1D9B gave a seed-corrected z-score of -0.454. In the case of UCCACGUCAAAUUUAUCCC against SPAG1, the seed-corrected z-score is reported as 0.232. Work on AAUUGUCCAACAUCAACGA against METTL2A yielded a seed-corrected z-score of -1.52. In the case of AUUCGAAUUAGGUAUUGGG against MAK16, the seed-corrected z-score is reported as 0.538. UGCUUCAACAAAUCGGGCC against C7orf57 showed a seed-corrected z-score of -2.05. Sequence UGAUUGCAGAUGAUGAUCC against VHLL has a seed-corrected z-score of -0.39. UUAGUUCCCAAGUACUAUC against CHD9 showed a seed-corrected z-score of 0.856. With UGGAUAGCGGUCCUCAUCC against IL17C the seed-corrected z-score was 1. UUGGGUGUCAGCAGUACUG against PRRC2A showed a seed-corrected z-score of -2.05.
